Tests used:
Assay in all cases: DAPPL (digital affinity profiling via proximity ligation, sequencing); 10 mM Tris-HCl pH 7.5, 50 mM NaCl, 1 mM DTT, 4% glycerol, room temperature, 30 min; GST-TFs on glutathione beads, 16-mer random dsDNA library, 0.1% formaldehyde crosslink after washing; high values mean tight binding
Details in all cases: protein: recombinant; tags: N-terminal GST; dsDNA, one strand shown
[1] = molecular target: T1, ELK1 (Homo sapiens, UniProt P19419 1-428)
T1 sequence: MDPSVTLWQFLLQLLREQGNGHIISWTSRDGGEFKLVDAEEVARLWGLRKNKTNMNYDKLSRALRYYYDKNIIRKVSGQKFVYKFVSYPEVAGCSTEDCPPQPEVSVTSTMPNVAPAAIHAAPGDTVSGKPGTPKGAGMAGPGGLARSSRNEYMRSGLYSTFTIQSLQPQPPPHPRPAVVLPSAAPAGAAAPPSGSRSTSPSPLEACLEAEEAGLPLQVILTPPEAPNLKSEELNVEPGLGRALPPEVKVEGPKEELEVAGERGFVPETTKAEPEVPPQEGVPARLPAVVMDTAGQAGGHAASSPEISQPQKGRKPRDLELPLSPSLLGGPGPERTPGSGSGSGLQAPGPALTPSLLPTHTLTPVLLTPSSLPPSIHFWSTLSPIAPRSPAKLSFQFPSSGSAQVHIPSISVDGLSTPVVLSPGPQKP
Procedure, shortened: (§1)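 Pools were built from human transcription factors expressed in yeast as GST fusions, captured on glutathione beads and DNA-barcoded, along with a tag-only sample. Incubation with 200 nmole of a 16-mer random double-stranded DNA library lasted 30 min at room temperature in Tris/NaCl/DTT/glycerol buffer, and was followed by washing, 0.1% formaldehyde crosslinking, proximity ligation, PCR amplification and Illumina NextSeq500 sequencing. Binding signal is the quotient of each hexamer's read frequency for a factor and its frequency for the tag-only sample.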

[2] = molecular target: T2, GABPA (Homo sapiens, UniProt Q06546 1-454)
T2 sequence: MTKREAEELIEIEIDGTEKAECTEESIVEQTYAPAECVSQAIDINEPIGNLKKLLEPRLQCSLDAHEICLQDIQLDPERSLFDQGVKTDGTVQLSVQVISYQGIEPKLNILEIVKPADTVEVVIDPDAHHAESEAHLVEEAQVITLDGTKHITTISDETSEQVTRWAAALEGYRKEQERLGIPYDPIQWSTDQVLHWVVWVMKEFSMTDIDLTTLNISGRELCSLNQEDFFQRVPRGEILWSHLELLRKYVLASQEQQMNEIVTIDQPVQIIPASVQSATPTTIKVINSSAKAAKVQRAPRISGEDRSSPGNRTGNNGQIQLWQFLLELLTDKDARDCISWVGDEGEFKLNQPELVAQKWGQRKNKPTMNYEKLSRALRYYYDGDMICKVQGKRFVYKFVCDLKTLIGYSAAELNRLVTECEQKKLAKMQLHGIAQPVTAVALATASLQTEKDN
Procedure, shortened: as §1

[3] = molecular target: ELF1 (Homo sapiens, UniProt P32519 1-619)
ELF1, sequence (P32519 whole entry): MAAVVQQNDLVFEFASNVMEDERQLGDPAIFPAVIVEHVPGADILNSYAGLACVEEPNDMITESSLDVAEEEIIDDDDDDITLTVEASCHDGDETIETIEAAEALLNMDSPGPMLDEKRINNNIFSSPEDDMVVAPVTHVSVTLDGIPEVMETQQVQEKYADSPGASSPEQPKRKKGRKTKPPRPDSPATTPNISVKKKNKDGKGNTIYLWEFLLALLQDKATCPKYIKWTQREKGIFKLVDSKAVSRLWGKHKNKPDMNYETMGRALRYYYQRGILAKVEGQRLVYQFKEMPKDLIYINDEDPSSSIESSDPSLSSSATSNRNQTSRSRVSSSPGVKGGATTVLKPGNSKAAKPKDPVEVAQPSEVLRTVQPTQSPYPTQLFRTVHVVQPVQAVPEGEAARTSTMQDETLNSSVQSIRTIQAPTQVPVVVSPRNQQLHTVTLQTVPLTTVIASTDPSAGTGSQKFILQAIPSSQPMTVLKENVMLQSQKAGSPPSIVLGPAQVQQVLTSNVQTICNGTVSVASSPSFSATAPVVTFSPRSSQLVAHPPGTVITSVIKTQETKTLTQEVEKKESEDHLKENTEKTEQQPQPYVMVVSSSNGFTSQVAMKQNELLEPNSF
Procedure, shortened: as §1

[4] = molecular target: T3, EHF (Homo sapiens, UniProt Q9NZC4 1-300)
T3 sequence: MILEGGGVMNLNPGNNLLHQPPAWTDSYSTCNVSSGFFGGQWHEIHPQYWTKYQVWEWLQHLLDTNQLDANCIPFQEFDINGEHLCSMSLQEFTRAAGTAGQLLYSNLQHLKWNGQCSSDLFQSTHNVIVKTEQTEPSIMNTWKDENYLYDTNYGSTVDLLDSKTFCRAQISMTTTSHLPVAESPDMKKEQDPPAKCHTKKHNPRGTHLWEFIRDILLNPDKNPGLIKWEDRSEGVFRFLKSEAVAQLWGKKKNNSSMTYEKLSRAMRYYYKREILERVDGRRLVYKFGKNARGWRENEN
Procedure, shortened: as §1

[5] = molecular target: T4, ELK3 (Homo sapiens, UniProt P41970 1-407)
T4 sequence: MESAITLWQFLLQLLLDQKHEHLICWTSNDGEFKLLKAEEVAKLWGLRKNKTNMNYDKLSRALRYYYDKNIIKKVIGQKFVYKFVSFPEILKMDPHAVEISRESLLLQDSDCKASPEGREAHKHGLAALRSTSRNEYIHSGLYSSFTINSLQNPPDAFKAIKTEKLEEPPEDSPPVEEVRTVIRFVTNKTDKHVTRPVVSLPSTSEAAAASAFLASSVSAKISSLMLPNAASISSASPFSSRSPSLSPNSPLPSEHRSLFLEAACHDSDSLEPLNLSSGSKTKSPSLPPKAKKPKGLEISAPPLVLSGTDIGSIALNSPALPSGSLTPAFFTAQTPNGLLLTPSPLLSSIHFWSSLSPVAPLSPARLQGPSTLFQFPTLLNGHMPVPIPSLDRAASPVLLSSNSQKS
Procedure, shortened: as §1

[6] = molecular target: T5, FEV (Homo sapiens, UniProt Q99581 1-238)
T5 sequence: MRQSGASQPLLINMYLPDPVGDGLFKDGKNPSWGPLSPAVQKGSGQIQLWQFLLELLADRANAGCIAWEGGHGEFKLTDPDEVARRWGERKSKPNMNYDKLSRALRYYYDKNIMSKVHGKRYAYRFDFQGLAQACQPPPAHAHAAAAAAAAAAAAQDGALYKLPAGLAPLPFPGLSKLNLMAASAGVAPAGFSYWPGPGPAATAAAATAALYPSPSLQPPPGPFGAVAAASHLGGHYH
Procedure, shortened: as §1

[7] = molecular target: T6, SPIC (Homo sapiens, UniProt Q8N5J4 1-248)
T6 sequence: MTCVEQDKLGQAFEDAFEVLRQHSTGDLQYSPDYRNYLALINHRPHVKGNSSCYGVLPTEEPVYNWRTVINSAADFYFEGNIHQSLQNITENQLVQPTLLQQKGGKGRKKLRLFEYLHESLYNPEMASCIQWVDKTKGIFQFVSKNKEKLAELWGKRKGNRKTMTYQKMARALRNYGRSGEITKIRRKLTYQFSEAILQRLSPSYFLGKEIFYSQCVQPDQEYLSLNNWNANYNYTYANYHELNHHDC
Procedure, shortened: as §1

[8] = molecular target: ELF4 (Homo sapiens, UniProt Q99607 1-663)
ELF4, sequence (Q99607 whole entry): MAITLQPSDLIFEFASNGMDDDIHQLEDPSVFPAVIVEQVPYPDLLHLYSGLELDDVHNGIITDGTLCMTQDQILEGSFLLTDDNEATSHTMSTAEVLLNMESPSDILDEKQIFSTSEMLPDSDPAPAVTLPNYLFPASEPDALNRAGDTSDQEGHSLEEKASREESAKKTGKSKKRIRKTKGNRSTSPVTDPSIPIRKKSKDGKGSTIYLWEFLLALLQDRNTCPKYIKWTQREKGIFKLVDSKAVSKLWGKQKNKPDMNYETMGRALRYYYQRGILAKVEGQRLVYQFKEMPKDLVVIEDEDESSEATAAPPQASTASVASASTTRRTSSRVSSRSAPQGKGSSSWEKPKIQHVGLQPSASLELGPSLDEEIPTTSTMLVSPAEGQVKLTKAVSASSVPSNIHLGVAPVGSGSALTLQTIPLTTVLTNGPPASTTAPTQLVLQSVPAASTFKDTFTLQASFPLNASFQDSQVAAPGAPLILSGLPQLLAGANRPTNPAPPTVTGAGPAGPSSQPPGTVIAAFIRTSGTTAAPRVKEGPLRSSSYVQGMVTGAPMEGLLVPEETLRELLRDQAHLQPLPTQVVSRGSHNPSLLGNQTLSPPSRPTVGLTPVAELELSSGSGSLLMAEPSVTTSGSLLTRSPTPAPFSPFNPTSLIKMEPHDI
Procedure, shortened: as §1

[9] = molecular target: T7, ELK4 (Homo sapiens, UniProt P28324-2 1-405)
T7 sequence: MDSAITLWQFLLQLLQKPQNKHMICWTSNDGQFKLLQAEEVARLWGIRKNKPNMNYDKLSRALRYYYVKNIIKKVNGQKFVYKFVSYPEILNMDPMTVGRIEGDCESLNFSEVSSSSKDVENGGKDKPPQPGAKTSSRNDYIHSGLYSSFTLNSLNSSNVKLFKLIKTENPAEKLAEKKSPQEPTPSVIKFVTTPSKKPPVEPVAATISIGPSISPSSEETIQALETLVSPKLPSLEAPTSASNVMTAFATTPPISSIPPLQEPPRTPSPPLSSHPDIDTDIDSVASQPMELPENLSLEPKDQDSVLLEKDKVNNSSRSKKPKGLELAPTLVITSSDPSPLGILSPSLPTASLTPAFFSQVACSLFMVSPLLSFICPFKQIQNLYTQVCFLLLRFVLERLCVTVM
Procedure, shortened: as §1

[10] = molecular target: T8, ETV2 (Homo sapiens, UniProt O00321 1-342)
T8 sequence: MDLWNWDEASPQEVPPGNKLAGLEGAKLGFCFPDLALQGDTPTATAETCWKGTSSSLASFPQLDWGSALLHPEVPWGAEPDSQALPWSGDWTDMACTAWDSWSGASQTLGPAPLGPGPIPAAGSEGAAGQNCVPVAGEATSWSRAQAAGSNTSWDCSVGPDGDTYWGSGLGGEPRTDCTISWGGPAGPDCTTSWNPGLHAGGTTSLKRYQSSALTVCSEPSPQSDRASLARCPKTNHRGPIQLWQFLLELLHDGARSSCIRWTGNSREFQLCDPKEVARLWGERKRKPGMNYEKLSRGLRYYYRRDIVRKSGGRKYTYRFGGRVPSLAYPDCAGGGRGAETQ
Procedure, shortened: as §1

[11] = molecular target: T9, ETV3L (Homo sapiens, UniProt Q6ZN32 1-361)
T9 sequence: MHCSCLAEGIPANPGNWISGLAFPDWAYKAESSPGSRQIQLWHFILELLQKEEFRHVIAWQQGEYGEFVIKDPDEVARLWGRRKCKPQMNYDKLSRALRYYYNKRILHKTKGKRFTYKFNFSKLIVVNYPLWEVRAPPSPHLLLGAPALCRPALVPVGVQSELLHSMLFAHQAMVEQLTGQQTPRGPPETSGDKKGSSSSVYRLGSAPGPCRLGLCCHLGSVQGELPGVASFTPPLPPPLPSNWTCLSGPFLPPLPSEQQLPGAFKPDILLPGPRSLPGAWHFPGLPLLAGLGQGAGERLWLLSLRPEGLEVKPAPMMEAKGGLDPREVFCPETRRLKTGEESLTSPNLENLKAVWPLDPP
Procedure, shortened: as §1

[12] = molecular target: T10, SPDEF (Homo sapiens, UniProt O95238 1-335)
T10 sequence: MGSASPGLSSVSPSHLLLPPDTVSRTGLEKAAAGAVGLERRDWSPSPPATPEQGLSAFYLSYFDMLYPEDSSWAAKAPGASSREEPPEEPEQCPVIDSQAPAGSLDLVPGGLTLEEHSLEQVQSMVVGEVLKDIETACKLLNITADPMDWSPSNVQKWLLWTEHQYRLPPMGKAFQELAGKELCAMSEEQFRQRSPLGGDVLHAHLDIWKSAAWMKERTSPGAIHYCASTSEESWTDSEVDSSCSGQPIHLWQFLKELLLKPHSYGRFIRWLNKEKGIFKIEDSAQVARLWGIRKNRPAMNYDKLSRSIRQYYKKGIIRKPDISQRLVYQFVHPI
Procedure, shortened: as §1

[13] = molecular target: T11, ETV3 (Homo sapiens, UniProt P41162-2 1-143)
T11 sequence: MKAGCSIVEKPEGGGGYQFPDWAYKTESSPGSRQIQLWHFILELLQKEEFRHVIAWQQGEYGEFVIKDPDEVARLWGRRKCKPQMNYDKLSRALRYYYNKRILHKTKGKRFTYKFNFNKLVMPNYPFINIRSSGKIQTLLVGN
Procedure, shortened: as §1

[14] = molecular target: ETV6 (Homo sapiens, UniProt P41212 1-452)
ETV6, sequence (P41212 whole entry): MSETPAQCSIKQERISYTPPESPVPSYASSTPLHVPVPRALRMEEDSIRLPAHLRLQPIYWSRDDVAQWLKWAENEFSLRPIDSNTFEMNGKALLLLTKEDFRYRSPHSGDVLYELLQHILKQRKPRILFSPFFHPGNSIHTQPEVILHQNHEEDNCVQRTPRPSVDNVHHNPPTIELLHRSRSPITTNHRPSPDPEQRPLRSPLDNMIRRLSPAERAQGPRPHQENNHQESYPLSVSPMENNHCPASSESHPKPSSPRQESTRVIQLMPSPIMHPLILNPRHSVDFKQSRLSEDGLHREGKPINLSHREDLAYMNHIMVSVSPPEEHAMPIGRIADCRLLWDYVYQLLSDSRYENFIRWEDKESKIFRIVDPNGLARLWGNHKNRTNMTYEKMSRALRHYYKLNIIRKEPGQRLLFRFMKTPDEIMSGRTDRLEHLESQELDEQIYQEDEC
Procedure, shortened: as §1

In the case of ACGCGC, the binding signal [1] was 1.12 fold enrichment (6-mer frequency, TF over GST control), the binding signal [2] was 1.07 fold enrichment (6-mer frequency, TF over GST control) and the binding signal [3] was 1.05 fold enrichment (6-mer frequency, TF over GST control). The binding signal [4] was 1.07 fold enrichment (6-mer frequency, TF over GST control), the binding signal [5] was 1.04 fold enrichment (6-mer frequency, TF over GST control) and the binding signal [6] was 1.04 fold enrichment (6-mer frequency, TF over GST control). For the same sequence, the binding signal [7] was 1.05 fold enrichment (6-mer frequency, TF over GST control), the binding signal [8] was 1.06 fold enrichment (6-mer frequency, TF over GST control) and the binding signal [9] was 1.02 fold enrichment (6-mer frequency, TF over GST control). For the same sequence, the binding signal [10] was 1.08 fold enrichment (6-mer frequency, TF over GST control), the binding signal [11] was 1.09 fold enrichment (6-mer frequency, TF over GST control) and the binding signal [12] was 1.06 fold enrichment (6-mer frequency, TF over GST control). For the same sequence, the binding signal [13] was 1.09 fold enrichment (6-mer frequency, TF over GST control).

GCGCCG was tested, and the binding signal [2] was 1.03 fold enrichment (6-mer frequency, TF over GST control), the binding signal [5] was 1.02 fold enrichment (6-mer frequency, TF over GST control) and the binding signal [6] was 1.05 fold enrichment (6-mer frequency, TF over GST control). The binding signal [7] was 1.1 fold enrichment (6-mer frequency, TF over GST control), the binding signal [8] was 1.03 fold enrichment (6-mer frequency, TF over GST control) and the binding signal [9] was 1.03 fold enrichment (6-mer frequency, TF over GST control). The binding signal [14] was 1.05 fold enrichment (6-mer frequency, TF over GST control).
